Experimental data from PubChem BioAssay.
Values joined by “and” are separate entries in the source; they are usually repeats but may differ in a detail not shown here. Identical values can stand only once. Active and inactive are the calls of the source. Rule as the data show it, unless noted: active = inhibition above about 80%; inactive = the rest.

Assays:
[1] = LFS_MB_P medulloblastoma growth inhibition, cell-based, chromothripsis tumors, cisplatin or BGB combos (AID 1671449); settings: LFS_MB_P medulloblastoma cells;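 also: cells exposed for 96 hours; 0% = vehicle DMSO and 100% = killing by high DMSO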
[2] = HDN33 neuroblastoma growth inhibition, cell-based, chromothripsis tumors, cisplatin or BGB combos (AID 1671450); settings: HDN33 neuroblastoma cells, stronger effect = higher value;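 also: cells exposed to compound for four days; 0% = vehicle DMSO and 100% = cell killing by high DMSO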
[3] = ICB984 medulloblastoma cell growth inhibition, synergistic combos for chromothripsis tumors, cisplatin or BGB combos (AID 1671451; call rule not given here;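 also: cells exposed for 96 hours before readout; 0% = vehicle DMSO and 100% = killing by high DMSO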); settings: ICB984 medulloblastoma cells, drug combinations, stronger effect = higher value
[4] = LFS_MB_1R medulloblastoma cell growth inhibition, synergistic combos for chromothripsis tumors, cisplatin or BGB combos (AID 1671452); settings: LFS_MB_1R medulloblastoma cells, stronger effect = higher value;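 also: cells exposed for 96 hours before readout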
[5] = HTB85 osteosarcoma cell growth inhibition, synergistic combos for chromothripsis tumors, BGB or cisplatin IC20 combos (AID 1671453); settings: HTB85 osteosarcoma cells, drug combinations, stronger effect = higher value;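 also: cells exposed for 96 hours before readout; 0% = vehicle DMSO and 100% = high DMSO killing control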
[6] = CRL2098 osteosarcoma cell growth inhibition, synergistic combos for chromothripsis tumors, BGB or cisplatin IC20 combos (AID 1671454); settings: CRL2098 osteosarcoma cells, drug combinations, stronger effect = higher value;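 also: cells exposed for 96 h before readout; 0% = vehicle DMSO and 100% = killing by high DMSO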
[7] = HD-MB03 medulloblastoma cell growth inhibition, synergistic combos for chromothripsis tumors, BGB or cisplatin IC20 combos (AID 1671455; in the data active = inhibition above about 83%;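 also: 0% = vehicle DMSO and 100% = high DMSO as cytotoxic control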); settings: HD-MB03 medulloblastoma cells, stronger effect = higher value
[8] = UWB1.289 ovarian carcinoma cell growth inhibition, synergistic combos for chromothripsis tumors, BGB or cisplatin combos (AID 1671456); settings: UWB1.289 ovarian carcinoma cells, stronger effect = higher value;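 also: cells exposed to compound for four days; 0% = vehicle DMSO and 100% = killing by high DMSO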
[9] = LFS_MB_2R medulloblastoma cell growth inhibition, synergistic combos for chromothripsis tumors, cisplatin combos (AID 1671457); settings: LFS_MB_2R medulloblastoma cells, stronger effect = higher value;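 also: cells exposed to compound for four days before readout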
[10] = MDA-MB-436 breast carcinoma cell growth inhibition, synergistic combos for chromothripsis tumors, BGB or cisplatin combos (AID 1671458; call rule not given here;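 also: cells exposed for 96 hours; 0% = vehicle DMSO and 100% = killing by high DMSO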); settings: MDA-MB-436 breast carcinoma growth inhibition, drug combinations, stronger effect = higher value
[11] = UWB1.289_BRCA1 ovarian cancer growth, cell-based, BGB or cisplatin combinations (AID 1671459); settings: UWB1.289 BRCA1 ovarian carcinoma, drug combinations, stronger effect = higher value
[12] = human astrocyte viability loss, single and combined drugs, cytotoxicity control for chromothriptic childhood tumor combination screen, cell-based, BGB or cisplatin IC20 combos (AID 1671460); settings: Human astrocytes, drug combinations, stronger effect = higher value;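 also: cells exposed to compounds for 96 hours before viability readout; 0% = vehicle and 100% = killing control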
[13] = growth inhibition of BT084 medulloblastoma cells, cell-based, ICGC_MB145, cisplatin and BGB IC40 combos (AID 1671461); settings: drug combinations, stronger effect = higher value;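 also: cells exposed to drugs for 96 hours; 0% = vehicle DMSO and 100% = high DMSO full killing control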
[14] = growth inhibition of RCMB18 medulloblastoma cells, cell-based, cisplatin and BGB IC40 combos (AID 1671462); settings: stronger effect = higher value;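 also: cells exposed to compound for four days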
[15] = growth inhibition of CRL1545 osteosarcoma cells, cell-based, cisplatin and BGB IC20 combos (AID 1671464); settings: stronger effect = higher value;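 also: cells exposed to compound for 96 hours before readout; 0% = vehicle DMSO and 100% = high DMSO killing control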
[16] = circadian clock period modulators, cell-based, LOPAC library, luminescence reporter (AID 2774; call rule not given here;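 also: values are relative to mean of DMSO wells on each plate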); settings: circadian reporter cells, at 7 µM, actives lie on both sides
[17] = viability rescue of complex I mutant cybrids, primary screen, cell-based, galactose medium, ATP luminescence (AID 1645843;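 active = z-score of at least 1.8 in each of two replicates, scored against plate mean and spread of sample wells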;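 also: positive z means more ATP and so rescue of galactose-driven cybrid death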); settings: complex I mutant cybrid cells, 72 h, stronger effect = higher value
[18] = measured here: combination with BGB IC40, at 0.05 µM
[19] = measured here: with BGB IC20 combination, at 0.5 µM
[20] = measured here: with cisplatin IC20 combination, at 0.5 µM
[21] = measured here: combination with cisplatin, at 0.5 µM
[22] = measured here: combination with cisplatin, at 5 µM

With `Cc1c(N)nc(C(CC(N)=O)NCC(N)C(N)=O)nc1C(=O)NC(C(=O)NC(C)C(O)C(C)C(=O)NC(C(=O)NCCc1nc(-c2nc(C(=O)NCCC[S+](C)C)cs2)cs1)C(C)O)C(O[C@@H]1O[C@@H](CO)[C@@H](O)[C@H](O)[C@@H]1O[C@H]1O[C@H](CO)[C@@H](O)[C@H](OC(N)=O)[C@@H]1O)c1cnc[nH]1` (stereo partly drawn) the inhibition ([1]; at 0.5 µM, stronger effect = higher value) was -26.9% (inactive) and -11.5% (inactive), the inhibition ([1]; measured here: combination with BGB IC20, at 0.005 µM) was 28.9% and -33.7% and the inhibition ([1]; measured here: combination with BGB IC40, at 0.005 µM) was -4.08% and -32.1%. The inhibition [1, 18] was 1.25% and -43.8%, the inhibition ([1]; measured here: combination with cisplatin, at 0.5 µM, stronger effect = higher value) was -37.7% and -28% and the inhibition ([1]; measured here: combination with cisplatin, at 5 µM, stronger effect = higher value) was -0.936% and -58.3%. The inhibition ([2]; BGB combo, at 5 µM) was 94.9% and 96.7%, the inhibition ([2]; at 0.5 µM) was 56.2% (inactive) and 63.6% (inactive) and the inhibition ([2]; cisplatin combo, at 5 µM) was 90% and 97.3%. For the same compound, the inhibition [2, 19] was 57.4% and 65.6%, the inhibition [2, 20] was 46.8% and 53.3% and the inhibition ([2]; single agent, at 5 µM) was 95% and 97.6%. For the same compound, the inhibition ([3]; BGB IC20 combo, at 0.005 µM) was 15.2% and 12.8%, the inhibition ([3]; BGB IC40 combo, at 0.005 µM) was -5.04% and -17.2% and the inhibition ([3]; BGB IC40 combo, at 0.05 µM) was 2.59% and -11.2%. The inhibition ([3]; at 0.5 µM) was -18.3% (inactive) and -34.3% (inactive), the inhibition ([3]; cisplatin combo, at 0.05 µM) was -0.135% and -15.2% and the inhibition ([3]; cisplatin combo, at 0.5 µM) was -22.6% and -41.3%. For the same compound, the inhibition ([3]; cisplatin combo, at 5 µM) was -35.8% and -29.6%, the inhibition ([3]; measured here: 5 uM single agent, at 5 µM) was -30.1% and -12.5% and the inhibition ([4]; at 0.5 µM) was -1.28% (inactive) and 4.59% (inactive). For the same compound, the inhibition [4, 18] was -22.4% and 5.32%, the inhibition [4, 21] was 19.1% and 22.6% and the inhibition [4, 22] was 2.08% and 20.3%. For the same compound, the inhibition ([5]; at 0.5 µM) was 23% (inactive) and 30.3% (inactive), the inhibition ([5]; measured here: with BGB IC20, at 0.5 µM) was 21.6% and 26.9% and the inhibition ([5]; measured here: with BGB IC20, at 5 µM) was 61.8% and 92.6%. For the same compound, the inhibition ([5]; measured here: with cisplatin IC20, at 0.5 µM) was 14.2% and 23.1%, the inhibition ([5]; measured here: with cisplatin IC20, at 5 µM) was 54.6% and 74.3% and the inhibition ([5]; single agent, at 5 µM) was 73.7% and 82.2%. For the same compound, the inhibition ([6]; at 0.5 µM) was 33.9% (inactive) and 38.3% (inactive), the inhibition ([6]; measured here: combination with BGB at IC20, at 0.5 µM) was 21% and 37.5% and the inhibition ([6]; measured here: combination with cisplatin at IC20, at 0.5 µM) was 31% and 27.7%. The inhibition ([7]; at 0.5 µM) was 48.5% (inactive) and 64.8% (inactive), the inhibition ([7]; measured here: combo with BGB at IC20, at 0.5 µM) was 54.2% and 75.3% and the inhibition ([7]; measured here: combo with cisplatin at IC20, at 0.5 µM) was 40% and 68.2%. The inhibition ([8]; at 0.5 µM) was 22.8% (inactive) and 41.7% (inactive), the inhibition ([8]; measured here: inhibition with BGB combination, at 0.05 µM) was 12.4% and -1.23% and the inhibition ([8]; measured here: inhibition with cisplatin combination, at 0.05 µM) was 12.6% and 30.8%. For the same compound, the inhibition ([9]; at 0.5 µM) was -1.61% (inactive) and -19.6% (inactive), the inhibition [9, 21] was 1.34% and -24.5% and the inhibition [9, 22] was -27.5% and -11.4%. For the same compound, the inhibition ([10]; at 0.5 µM) was 15.9% (inactive) and 17.6% (inactive), the inhibition ([10]; measured here: BGB combination, at 0.5 µM) was 8.64% and 0.685% and the inhibition ([10]; measured here: BGB combination, at 5 µM) was 29.8% and 10.1%. For the same compound, the inhibition ([10]; measured here: cisplatin combination, at 0.5 µM) was 17.1% and 11.9%, the inhibition ([10]; measured here: cisplatin combination, at 5 µM) was 42.7% and 28.7% and the inhibition ([11]; BGB combination, concentration series, at 5 µM) was 33.2% and 41.4%. For the same compound, the inhibition ([11]; at 0.5 µM) was 17% (inactive) and 31.1% (inactive), the inhibition ([11]; cisplatin combination, concentration series, at 5 µM) was 31.9% and 22.9% and the inhibition ([12]; at 0.5 µM) was 35.7% (inactive) and 41.9% (inactive). The inhibition ([12]; measured here: combo with BGB IC20, at 0.5 µM) was 41.1% and 49.2%, the inhibition ([12]; measured here: combo with cisplatin IC20, at 0.5 µM) was 9.83% and 15.3% and the inhibition ([13]; at 0.5 µM) was -4.03% (inactive) and -7.21% (inactive). For the same compound, the inhibition ([13]; cisplatin combination, at 0.5 µM) was -3.29% and -12.5%, the inhibition ([13]; cisplatin combination, at 5 µM) was 4.08% and 10.3% and the inhibition ([13]; measured here: BGB IC40 combination 0.05 uM, at 0.05 µM) was -1.66% and -25.1%. For the same compound, the inhibition ([13]; single agent, at 5 µM) was -12.7% and -10.7%, the inhibition ([14]; at 0.5 µM) was 32.3% (inactive) and -22.9% (inactive) and the inhibition ([14]; cisplatin combo, at 5 µM) was 15.5% and 7.73%. For the same compound, the inhibition ([14]; measured here: BGB IC40 combination, at 0.05 µM) was -15.7% and -30.1%, the inhibition [14, 21] was 27.9% and 2.02% and the inhibition ([14]; single agent, at 5 µM) was -20% and -46.7%. For the same compound, the inhibition ([15]; at 0.5 µM) was 32% (inactive) and 45.1% (inactive), the inhibition [15, 19] was 25.4% and 41.5% and the inhibition [15, 20] was 33.8% and 46%. For the same compound, the inhibition ([15]; single agent, at 0.05 µM) was 23% and 12.8% and the inhibition ([15]; single agent, at 5 µM) was 88.5% and 95.5%.

In the case of `CP(=O)(O)CCCN`, the period change [16] is reported as -0.005 h (inactive).

With `CCCOC1CCCN(C2CCN(C)CC2)C1` (stereo not drawn) the z-score [17] was -0.46 (inactive).

For `CCN(CC)C(=O)N[C@@H]1C=C2c3cccc4[nH]cc(c34)C[C@H]2N(C)C1`, the period change [16] was 0.415 h (inactive).

In the case of `CN1CCC23CCCC[C@H]2C1Cc1ccc(O)cc13` (stereo partly drawn), the period change [16] is reported as -0.06 h (inactive).

In the case of `C[C@]12CC[C@H](OS(=O)(=O)O)CC1=CC[C@@H]1[C@@H]2CC[C@]2(C)C(=O)CC[C@@H]12`, the period change [16] is reported as -0.035 h (inactive).

In the case of `N[C@@H](Cn1cc(I)c(=O)[nH]c1=O)C(=O)O`, the period change [16] is reported as -0.19 h (inactive).

With `COc1ccc2[nH]cc(CCN(C)C)c2c1` the period change [16] was 0.045 h (inactive).

With `Nc1ncnc2c1ncn2C1OC2COP(O)(=S)O[C@@H]2[C@@H]1O` (stereo partly drawn) the period change [16] was -0.125 h (inactive).

In the case of `CCN1CCCC(N2CCN3CCCC3C2)C1` (stereo not drawn), the z-score [17] is reported as -0.225 (inactive).

With `CC1=C[C@@H]2c3cccc4[nH]cc(c34)C[C@H]2N(C)C1` the period change [16] was 0.28 h (inactive).
